# Laboratory results: PMC7862700, “An all-to-all approach to the identification of sequence-specific readers for epigenetic DNA modifications on cytosine”
# Tests used:
# Assay in all cases: DAPPL (digital affinity profiling via proximity ligation, sequencing); 10 mM Tris-HCl pH 7.5, 50 mM NaCl, 1 mM DTT, 4% glycerol, room temperature, 30 min; GST-TFs on glutathione beads, 16-mer random dsDNA library, 0.1% formaldehyde crosslink after washing; high values mean tight binding
# FLI1 = target: T1, FLI1 (Homo sapiens, UniProt Q01543 1-452); conditions: protein: recombinant; tags: N-terminal GST; dsDNA, one strand shown
# T1 sequence: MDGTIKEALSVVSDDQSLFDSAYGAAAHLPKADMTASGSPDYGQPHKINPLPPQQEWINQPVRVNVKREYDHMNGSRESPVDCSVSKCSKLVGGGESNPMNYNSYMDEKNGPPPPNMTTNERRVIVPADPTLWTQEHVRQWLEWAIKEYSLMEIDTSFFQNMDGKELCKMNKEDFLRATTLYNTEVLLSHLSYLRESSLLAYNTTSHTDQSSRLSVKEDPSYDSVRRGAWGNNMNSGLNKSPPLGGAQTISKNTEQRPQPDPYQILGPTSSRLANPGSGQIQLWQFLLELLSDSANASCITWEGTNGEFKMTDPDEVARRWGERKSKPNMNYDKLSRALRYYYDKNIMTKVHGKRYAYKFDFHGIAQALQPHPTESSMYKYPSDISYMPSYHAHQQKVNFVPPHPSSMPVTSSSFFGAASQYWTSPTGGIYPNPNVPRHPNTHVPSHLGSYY
# How it was run: (§1)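 Human transcription factors fused to GST were expressed in yeast, captured on glutathione beads, given DNA barcodes and pooled with a GST-only negative control. Pools were incubated with 200 nmole of a 16-mer random double-stranded DNA library in Tris/NaCl/DTT/glycerol buffer at room temperature for 30 min. They were then washed, crosslinked with 0.1% formaldehyde, proximity-ligated (BsaI/T4 ligase, 1 h, 37 °C), PCR-amplified and sequenced on an Illumina NextSeq500. Binding signal is each 6-mer's read frequency for a factor divided by its frequency for the GST control.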
# ELK1 = target: T2, ELK1 (Homo sapiens, UniProt P19419 1-428); conditions: protein: recombinant; tags: N-terminal GST; dsDNA, one strand shown
# T2 sequence: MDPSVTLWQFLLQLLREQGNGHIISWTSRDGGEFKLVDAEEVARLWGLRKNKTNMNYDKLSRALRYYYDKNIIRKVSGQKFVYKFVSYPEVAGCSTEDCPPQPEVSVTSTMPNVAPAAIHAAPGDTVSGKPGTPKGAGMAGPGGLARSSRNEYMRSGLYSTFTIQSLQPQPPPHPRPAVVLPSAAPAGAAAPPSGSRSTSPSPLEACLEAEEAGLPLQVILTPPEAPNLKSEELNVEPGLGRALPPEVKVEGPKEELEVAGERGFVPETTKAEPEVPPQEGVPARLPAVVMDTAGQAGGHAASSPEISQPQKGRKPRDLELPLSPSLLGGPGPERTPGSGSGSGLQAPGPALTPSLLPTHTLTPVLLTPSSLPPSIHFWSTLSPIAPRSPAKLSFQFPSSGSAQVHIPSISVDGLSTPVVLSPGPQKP
# How it was run: as §1
# GABPA = target: T3, GABPA (Homo sapiens, UniProt Q06546 1-454); conditions: protein: recombinant; tags: N-terminal GST; dsDNA, one strand shown
# T3 sequence: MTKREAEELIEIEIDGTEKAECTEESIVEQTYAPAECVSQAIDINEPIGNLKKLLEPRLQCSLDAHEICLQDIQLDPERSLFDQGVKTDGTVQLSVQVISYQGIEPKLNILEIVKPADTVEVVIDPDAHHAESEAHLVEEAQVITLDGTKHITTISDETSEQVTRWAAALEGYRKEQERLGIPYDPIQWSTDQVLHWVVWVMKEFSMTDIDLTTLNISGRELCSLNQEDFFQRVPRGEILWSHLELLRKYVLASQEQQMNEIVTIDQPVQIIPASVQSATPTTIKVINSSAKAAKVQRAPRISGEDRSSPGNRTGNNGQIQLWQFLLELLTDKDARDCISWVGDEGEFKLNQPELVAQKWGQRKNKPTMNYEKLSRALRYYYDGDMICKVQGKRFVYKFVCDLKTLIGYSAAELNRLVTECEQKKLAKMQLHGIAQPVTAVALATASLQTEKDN
# How it was run: as §1
# ERG = target: T4, ERG (Homo sapiens, UniProt P11308 1-479); conditions: protein: recombinant; tags: N-terminal GST; dsDNA, one strand shown
# T4 sequence: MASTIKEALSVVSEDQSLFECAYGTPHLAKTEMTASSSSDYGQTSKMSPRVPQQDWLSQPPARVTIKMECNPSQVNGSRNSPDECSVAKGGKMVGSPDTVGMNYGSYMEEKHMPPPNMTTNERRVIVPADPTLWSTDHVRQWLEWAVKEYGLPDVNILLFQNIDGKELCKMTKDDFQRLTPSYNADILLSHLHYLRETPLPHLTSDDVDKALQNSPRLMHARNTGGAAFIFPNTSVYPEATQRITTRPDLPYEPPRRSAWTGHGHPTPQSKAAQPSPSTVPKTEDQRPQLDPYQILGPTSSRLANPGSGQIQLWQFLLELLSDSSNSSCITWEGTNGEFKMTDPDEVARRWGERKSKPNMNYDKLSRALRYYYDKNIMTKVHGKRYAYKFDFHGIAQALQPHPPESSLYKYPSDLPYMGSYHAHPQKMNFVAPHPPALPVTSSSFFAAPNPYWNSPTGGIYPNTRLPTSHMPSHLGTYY
# How it was run: as §1
# ELF1 = ELF1 (Homo sapiens, UniProt P32519 1-619); conditions: protein: recombinant; tags: N-terminal GST; dsDNA, one strand shown
# How it was run: as §1
# EHF = target: T5, EHF (Homo sapiens, UniProt Q9NZC4 1-300); conditions: protein: recombinant; tags: N-terminal GST; dsDNA, one strand shown
# T5 sequence: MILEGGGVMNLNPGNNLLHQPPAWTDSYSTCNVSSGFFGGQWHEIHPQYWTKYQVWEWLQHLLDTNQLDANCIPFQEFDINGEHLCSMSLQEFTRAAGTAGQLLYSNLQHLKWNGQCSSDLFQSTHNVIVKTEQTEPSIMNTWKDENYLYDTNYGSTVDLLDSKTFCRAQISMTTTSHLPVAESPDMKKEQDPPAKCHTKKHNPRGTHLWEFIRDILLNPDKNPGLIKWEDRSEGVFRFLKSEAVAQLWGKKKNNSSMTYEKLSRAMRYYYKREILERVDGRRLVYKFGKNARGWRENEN
# How it was run: as §1
# SPI1 = SPI1 (Homo sapiens, UniProt P17947 1-270); conditions: protein: recombinant; tags: N-terminal GST; dsDNA, one strand shown
# How it was run: as §1
# SPIB = SPIB (Homo sapiens, UniProt Q01892 1-262); conditions: protein: recombinant; tags: N-terminal GST; dsDNA, one strand shown
# How it was run: as §1
# ELK3 = target: T6, ELK3 (Homo sapiens, UniProt P41970 1-407); conditions: protein: recombinant; tags: N-terminal GST; dsDNA, one strand shown
# T6 sequence: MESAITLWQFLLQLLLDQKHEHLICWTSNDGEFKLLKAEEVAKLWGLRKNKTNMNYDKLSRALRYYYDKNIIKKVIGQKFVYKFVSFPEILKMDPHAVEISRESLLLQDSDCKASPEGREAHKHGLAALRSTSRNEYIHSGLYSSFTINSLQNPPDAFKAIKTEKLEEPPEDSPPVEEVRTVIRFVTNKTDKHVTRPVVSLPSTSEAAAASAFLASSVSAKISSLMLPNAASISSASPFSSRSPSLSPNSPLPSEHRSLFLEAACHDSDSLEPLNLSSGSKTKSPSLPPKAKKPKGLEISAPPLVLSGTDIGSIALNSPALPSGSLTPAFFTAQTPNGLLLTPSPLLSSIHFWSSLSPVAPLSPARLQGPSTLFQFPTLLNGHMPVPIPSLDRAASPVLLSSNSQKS
# How it was run: as §1
# FEV = target: T7, FEV (Homo sapiens, UniProt Q99581 1-238); conditions: protein: recombinant; tags: N-terminal GST; dsDNA, one strand shown
# T7 sequence: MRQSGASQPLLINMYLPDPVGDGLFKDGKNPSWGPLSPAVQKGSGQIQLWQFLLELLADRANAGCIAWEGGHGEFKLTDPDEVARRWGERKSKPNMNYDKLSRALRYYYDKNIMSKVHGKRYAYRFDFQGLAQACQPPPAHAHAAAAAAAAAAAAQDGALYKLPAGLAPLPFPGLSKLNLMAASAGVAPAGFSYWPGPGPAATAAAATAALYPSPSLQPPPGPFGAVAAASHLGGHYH
# How it was run: as §1
# ETV5 = ETV5 (Homo sapiens, UniProt P41161 1-510); conditions: protein: recombinant; tags: N-terminal GST; dsDNA, one strand shown
# How it was run: as §1
# HSF1 = HSF1 (Homo sapiens, UniProt Q00613 1-529); conditions: protein: recombinant; tags: N-terminal GST; chain copies: 3; dsDNA, one strand shown
# How it was run: as §1
# SPIC = target: T8, SPIC (Homo sapiens, UniProt Q8N5J4 1-248); conditions: protein: recombinant; tags: N-terminal GST; dsDNA, one strand shown
# T8 sequence: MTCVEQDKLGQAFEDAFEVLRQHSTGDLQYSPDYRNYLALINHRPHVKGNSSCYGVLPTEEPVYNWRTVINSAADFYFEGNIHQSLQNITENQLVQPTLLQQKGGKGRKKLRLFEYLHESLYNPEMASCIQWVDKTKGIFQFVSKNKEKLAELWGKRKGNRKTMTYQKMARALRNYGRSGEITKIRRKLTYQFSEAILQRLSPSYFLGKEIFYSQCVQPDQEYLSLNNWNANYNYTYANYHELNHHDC
# How it was run: as §1
# ELF4 = ELF4 (Homo sapiens, UniProt Q99607 1-663); conditions: protein: recombinant; tags: N-terminal GST; dsDNA, one strand shown
# How it was run: as §1
# ELK4 = target: T9, ELK4 (Homo sapiens, UniProt P28324-2 1-405); conditions: protein: recombinant; tags: N-terminal GST; dsDNA, one strand shown
# T9 sequence: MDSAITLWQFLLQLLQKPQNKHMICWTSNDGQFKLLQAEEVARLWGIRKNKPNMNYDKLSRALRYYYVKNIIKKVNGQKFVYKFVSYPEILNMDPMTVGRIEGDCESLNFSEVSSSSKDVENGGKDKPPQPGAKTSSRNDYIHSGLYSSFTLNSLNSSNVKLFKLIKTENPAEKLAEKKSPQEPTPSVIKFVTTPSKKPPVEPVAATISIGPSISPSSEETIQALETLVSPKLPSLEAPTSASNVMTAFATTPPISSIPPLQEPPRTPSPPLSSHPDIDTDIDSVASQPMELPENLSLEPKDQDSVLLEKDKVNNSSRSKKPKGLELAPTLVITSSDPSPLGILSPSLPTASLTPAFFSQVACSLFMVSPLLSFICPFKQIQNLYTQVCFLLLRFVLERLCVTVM
# How it was run: as §1
# ETV2 = target: T10, ETV2 (Homo sapiens, UniProt O00321 1-342); conditions: protein: recombinant; tags: N-terminal GST; dsDNA, one strand shown
# T10 sequence: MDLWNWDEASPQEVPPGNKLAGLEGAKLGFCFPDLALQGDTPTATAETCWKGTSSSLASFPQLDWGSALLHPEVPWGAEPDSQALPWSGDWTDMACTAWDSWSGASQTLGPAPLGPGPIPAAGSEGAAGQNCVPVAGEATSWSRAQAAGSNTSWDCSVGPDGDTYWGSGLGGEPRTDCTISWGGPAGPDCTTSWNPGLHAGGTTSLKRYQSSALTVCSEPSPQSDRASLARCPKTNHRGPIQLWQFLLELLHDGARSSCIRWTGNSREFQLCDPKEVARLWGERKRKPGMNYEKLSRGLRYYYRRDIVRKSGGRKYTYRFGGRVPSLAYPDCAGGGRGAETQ
# How it was run: as §1
# ELF3 = target: T11, ELF3 (Homo sapiens, UniProt P78545 1-371); conditions: protein: recombinant; tags: N-terminal GST; dsDNA, one strand shown
# T11 sequence: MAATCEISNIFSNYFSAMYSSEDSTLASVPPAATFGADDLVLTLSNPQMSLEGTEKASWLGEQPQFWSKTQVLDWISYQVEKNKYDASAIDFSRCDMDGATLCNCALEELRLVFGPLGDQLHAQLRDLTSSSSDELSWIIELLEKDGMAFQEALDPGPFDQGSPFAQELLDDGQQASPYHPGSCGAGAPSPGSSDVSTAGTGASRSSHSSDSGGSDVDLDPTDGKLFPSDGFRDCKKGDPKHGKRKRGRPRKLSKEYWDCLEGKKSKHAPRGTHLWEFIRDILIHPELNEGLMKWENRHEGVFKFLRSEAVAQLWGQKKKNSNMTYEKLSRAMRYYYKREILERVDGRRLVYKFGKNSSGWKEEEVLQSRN
# How it was run: as §1
# CRX = CRX (Homo sapiens, UniProt O43186 1-299); conditions: protein: recombinant; tags: N-terminal GST; dsDNA, one strand shown
# How it was run: as §1
# ETV1 = ETV1 (Homo sapiens, UniProt P50549 1-477); conditions: protein: recombinant; tags: N-terminal GST; dsDNA, one strand shown
# How it was run: as §1
# Chain of CRX (O43186 whole entry): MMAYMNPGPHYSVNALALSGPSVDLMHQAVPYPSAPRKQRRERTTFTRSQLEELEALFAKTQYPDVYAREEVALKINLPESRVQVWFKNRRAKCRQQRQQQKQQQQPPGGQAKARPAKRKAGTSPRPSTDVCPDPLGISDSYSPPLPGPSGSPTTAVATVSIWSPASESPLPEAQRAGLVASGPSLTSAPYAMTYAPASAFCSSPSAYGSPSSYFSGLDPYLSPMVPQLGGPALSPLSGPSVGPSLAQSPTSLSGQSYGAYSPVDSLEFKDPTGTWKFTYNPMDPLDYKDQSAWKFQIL
# Chain of ELF1 (P32519 whole entry): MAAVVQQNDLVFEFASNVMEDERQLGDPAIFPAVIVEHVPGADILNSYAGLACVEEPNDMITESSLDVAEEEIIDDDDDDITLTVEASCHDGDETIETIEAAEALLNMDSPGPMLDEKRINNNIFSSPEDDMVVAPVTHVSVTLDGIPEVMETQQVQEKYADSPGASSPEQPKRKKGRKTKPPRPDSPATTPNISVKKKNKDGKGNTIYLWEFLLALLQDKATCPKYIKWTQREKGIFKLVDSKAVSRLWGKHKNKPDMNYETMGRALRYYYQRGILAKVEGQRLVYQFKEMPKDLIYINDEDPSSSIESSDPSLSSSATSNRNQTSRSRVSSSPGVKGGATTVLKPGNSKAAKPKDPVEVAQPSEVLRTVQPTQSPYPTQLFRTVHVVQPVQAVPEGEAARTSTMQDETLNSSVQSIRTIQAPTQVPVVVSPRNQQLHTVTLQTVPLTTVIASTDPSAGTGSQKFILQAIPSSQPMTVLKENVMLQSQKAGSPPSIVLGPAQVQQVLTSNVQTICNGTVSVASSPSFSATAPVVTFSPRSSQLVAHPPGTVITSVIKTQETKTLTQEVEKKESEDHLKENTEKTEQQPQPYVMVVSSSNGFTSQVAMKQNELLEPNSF
# Chain of ETV5 (P41161 whole entry): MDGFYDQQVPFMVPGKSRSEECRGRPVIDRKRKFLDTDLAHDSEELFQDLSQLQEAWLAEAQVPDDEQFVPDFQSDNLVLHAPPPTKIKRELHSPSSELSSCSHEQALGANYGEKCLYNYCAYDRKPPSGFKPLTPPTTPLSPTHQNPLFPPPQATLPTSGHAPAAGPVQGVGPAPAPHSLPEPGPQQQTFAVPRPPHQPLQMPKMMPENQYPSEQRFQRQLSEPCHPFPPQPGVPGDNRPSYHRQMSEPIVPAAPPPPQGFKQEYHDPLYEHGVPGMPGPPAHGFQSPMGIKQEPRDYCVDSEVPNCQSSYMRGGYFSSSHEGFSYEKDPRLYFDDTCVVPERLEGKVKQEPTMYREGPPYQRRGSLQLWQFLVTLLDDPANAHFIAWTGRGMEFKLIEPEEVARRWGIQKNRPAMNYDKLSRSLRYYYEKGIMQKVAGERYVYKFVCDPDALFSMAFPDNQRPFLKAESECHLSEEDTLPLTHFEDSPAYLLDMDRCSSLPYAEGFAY
# Chain of HSF1 (Q00613 whole entry): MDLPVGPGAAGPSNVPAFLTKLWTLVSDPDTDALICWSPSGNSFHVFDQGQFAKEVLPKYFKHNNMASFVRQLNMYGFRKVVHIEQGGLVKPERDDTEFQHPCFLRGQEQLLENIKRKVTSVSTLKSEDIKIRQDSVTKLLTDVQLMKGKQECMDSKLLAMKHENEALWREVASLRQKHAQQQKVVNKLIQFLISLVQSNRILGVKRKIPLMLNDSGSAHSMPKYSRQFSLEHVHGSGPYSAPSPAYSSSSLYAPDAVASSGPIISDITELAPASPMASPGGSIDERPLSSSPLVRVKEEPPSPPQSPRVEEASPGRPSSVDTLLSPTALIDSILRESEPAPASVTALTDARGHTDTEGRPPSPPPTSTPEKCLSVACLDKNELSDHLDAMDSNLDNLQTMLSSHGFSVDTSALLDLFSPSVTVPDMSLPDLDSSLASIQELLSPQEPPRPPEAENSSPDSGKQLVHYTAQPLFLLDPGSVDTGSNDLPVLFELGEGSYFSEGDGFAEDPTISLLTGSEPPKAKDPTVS
# Chain of ELF4 (Q99607 whole entry): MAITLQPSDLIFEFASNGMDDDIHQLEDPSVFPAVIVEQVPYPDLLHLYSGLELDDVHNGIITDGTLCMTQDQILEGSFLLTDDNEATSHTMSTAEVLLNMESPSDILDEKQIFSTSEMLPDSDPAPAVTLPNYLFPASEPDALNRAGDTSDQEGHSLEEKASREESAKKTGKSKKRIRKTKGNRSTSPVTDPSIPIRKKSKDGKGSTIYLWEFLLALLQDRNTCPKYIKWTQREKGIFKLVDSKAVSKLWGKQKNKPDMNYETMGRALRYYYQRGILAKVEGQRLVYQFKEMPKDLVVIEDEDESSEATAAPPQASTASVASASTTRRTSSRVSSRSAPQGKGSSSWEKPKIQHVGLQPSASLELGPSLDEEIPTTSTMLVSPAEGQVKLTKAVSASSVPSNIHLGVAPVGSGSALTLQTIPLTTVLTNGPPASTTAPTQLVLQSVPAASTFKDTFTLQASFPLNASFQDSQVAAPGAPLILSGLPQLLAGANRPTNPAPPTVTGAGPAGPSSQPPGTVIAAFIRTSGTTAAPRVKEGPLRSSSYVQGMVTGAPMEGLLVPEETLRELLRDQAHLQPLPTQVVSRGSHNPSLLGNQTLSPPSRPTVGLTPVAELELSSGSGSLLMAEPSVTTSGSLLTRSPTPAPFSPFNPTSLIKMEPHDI
# Chain of SPIB (Q01892 whole entry): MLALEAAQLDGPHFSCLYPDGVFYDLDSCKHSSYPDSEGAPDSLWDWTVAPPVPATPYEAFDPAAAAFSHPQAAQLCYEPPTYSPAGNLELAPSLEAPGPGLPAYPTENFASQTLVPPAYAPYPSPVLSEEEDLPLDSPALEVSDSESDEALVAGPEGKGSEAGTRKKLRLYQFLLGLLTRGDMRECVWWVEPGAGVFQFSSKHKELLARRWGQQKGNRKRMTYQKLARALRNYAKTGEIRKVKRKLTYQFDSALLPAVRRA
# Chain of ETV1 (P50549 whole entry): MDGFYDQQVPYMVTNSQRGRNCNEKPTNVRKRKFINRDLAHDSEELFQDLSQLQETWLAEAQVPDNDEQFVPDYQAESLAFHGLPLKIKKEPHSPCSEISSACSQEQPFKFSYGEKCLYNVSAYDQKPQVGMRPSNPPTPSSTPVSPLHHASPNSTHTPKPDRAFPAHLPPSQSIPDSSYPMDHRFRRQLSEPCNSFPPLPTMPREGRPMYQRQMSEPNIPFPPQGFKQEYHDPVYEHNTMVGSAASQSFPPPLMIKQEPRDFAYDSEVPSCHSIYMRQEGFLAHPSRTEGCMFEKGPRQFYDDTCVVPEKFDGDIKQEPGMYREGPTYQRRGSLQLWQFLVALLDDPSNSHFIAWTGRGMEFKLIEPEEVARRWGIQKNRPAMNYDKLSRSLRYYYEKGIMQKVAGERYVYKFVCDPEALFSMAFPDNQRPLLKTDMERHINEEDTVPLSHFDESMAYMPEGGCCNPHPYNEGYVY
sequence,measurement,setting,value
CACTTA,binding signal,FLI1,"1.17 fold enrichment (6-mer frequency, TF over GST control)"
same,binding signal,ELK1,"1.24 fold enrichment (6-mer frequency, TF over GST control)"
same,binding signal,GABPA,"1.25 fold enrichment (6-mer frequency, TF over GST control)"
same,binding signal,ERG,"1.22 fold enrichment (6-mer frequency, TF over GST control)"
same,binding signal,ELF1,"1.27 fold enrichment (6-mer frequency, TF over GST control)"
same,binding signal,EHF,"1.18 fold enrichment (6-mer frequency, TF over GST control)"
same,binding signal,SPI1,"1.21 fold enrichment (6-mer frequency, TF over GST control)"
same,binding signal,SPIB,"1.19 fold enrichment (6-mer frequency, TF over GST control)"
same,binding signal,ELK3,"1.2 fold enrichment (6-mer frequency, TF over GST control)"
same,binding signal,FEV,"1.19 fold enrichment (6-mer frequency, TF over GST control)"
same,binding signal,ETV5,"1.2 fold enrichment (6-mer frequency, TF over GST control)"
same,binding signal,HSF1,"1.26 fold enrichment (6-mer frequency, TF over GST control)"
same,binding signal,SPIC,"1.08 fold enrichment (6-mer frequency, TF over GST control)"
same,binding signal,ELF4,"1.19 fold enrichment (6-mer frequency, TF over GST control)"
same,binding signal,ELK4,"1.13 fold enrichment (6-mer frequency, TF over GST control)"
same,binding signal,ETV2,"1.21 fold enrichment (6-mer frequency, TF over GST control)"
same,binding signal,ELF3,"1.24 fold enrichment (6-mer frequency, TF over GST control)"
same,binding signal,CRX,"1.62 fold enrichment (6-mer frequency, TF over GST control)"
same,binding signal,ETV1,"1.25 fold enrichment (6-mer frequency, TF over GST control)"
